# Results from PubChem BioAssay AID651702 (NMMLSC, 2012).
# “And” between values parts separate entries of the source, which are not always exact repeats. Identical values can stand only once. Screen size: about 360,000 compounds; about 2,400 (0.67%) were called active.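 Rule for the calls: active = inhibition above about 55% (limit read from the data); inconclusive = no clear call, values can overlap the other calls; inactive = the rest.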 This excerpt belongs to a sample that is enriched for actives.
# Experiment: LAMP-1 surface exposure blockers, TALL-104 cells – cell-based, flow cytometry, MLPCN library, primary screen (AID 651702)
# Settings: TALL-104 LAMP-1 surface exposure, at 10 µM, stronger effect = higher value, cells stimulated with thapsigargin and PMA
row,SMILES,inhibition
1,COc1ccc2cc(-c3[nH]ncc3CNCCn3nc(C)cc3C)ccc2c1,18.3% (inactive)
2,COC(=O)[C@@H](Cc1ccccc1)NC(=O)NCCc1ccccc1,2.5% (inactive)
3,Cc1cccc(N2CCC(NCc3c(C(=O)N4CCCCC4)nc4c(C)cccn34)CC2)c1,60.5% (active)
4,O=C(NCCN1CCOCC1)c1cccc(S(=O)(=O)Nc2ccc(F)cc2)c1,-1.1% (inactive)
5,O=C(Cn1c[n+](CC(=O)c2ccc([N+](=O)[O-])cc2)cn1)c1ccc([N+](=O)[O-])cc1,0.3% (inactive) and 0% (inactive)
6,CN(C)c1ccc(N/C=C/C(=O)C(F)(F)F)cc1,0.5% (inactive)
7,Cc1cc(=O)cc(C)[nH]1,-3.9% (inactive)
8,Cc1cc(C)n(CCNC(=O)CC2C(=O)NCCN2Cc2ccc(C)o2)n1 (stereo unspecified),-10.6% (inactive)
9,COc1ccc(S(=O)(=O)N2CCN(CC(=O)N3CCOCC3)CC2)cc1OC,-0.5% (inactive)
10,CC(C)N1C(=O)c2ccccc2NC(=O)C1C(=O)NCc1cccs1 (stereo unspecified),16.2% (inactive)
11,OCCNCCOc1ccc(Cl)c(Cl)c1,6.6% (inactive)
12,O=C(NCc1ccccc1)C(c1cccnc1)N(C(=O)c1csnn1)c1ccc(F)cc1 (stereo unspecified),12.4% (inactive)
13,CCCCCn1nnnc1C1c2ccccc2C(=O)N1Cc1ccco1 (stereo unspecified),-4% (inactive)
14,NC(=O)c1ccccc1N(Cc1ccccc1)S(=O)(=O)c1ccccc1,11.2% (inactive)
15,CCOC(=O)C1(Cc2cccc(OC)c2)CCN(C(C)COC)CC1 (stereo unspecified),-0.5% (inactive)
16,CC(C)(C)NS(=O)(=O)CC12CCC(CC1=O)C2(C)C (stereo unspecified),-2.4% (inactive)
17,C#CCN1C(=O)C(O)(CC(=O)c2cc(OC)ccc2OC)c2ccccc21 (stereo unspecified),-1.2% (inactive)
18,COc1ccc(C2OC(CCc3ccccc3)Cc3[nH]c(=S)[nH]c(=O)c32)cc1 (stereo unspecified),-3% (inactive)
19,Cc1cccc(CNC(=O)c2sc(=O)n(Cc3ccccc3C)c2C)c1,-3.5% (inactive)

row,SMILES,inhibition
1,CCCc1nc(SCC(=O)N2CCCC2)c2c(=O)n(C)c(=O)n(C)c2n1,45.2% (inactive)
2,O=C(Cc1ccc(-n2c(=O)[nH]c3ccccc3c2=O)cc1)N1CCN(c2cccc(Cl)c2)CC1,-0.7% (inactive)
3,COc1ccc(CCNCc2c(-c3ccccc3)n(C)c3ccccc23)cc1,90.8% (active)
4,COc1ccc(-c2cc(=O)oc3cc(OC(C)C(=O)NCC4CCC(C(=O)O)CC4)ccc23)cc1 (stereo unspecified),19.5% (inactive)
5,CC(C)CN1CC(C)C(=O)N(c2ccccc2)C1=S (stereo unspecified),1.4% (inactive)
6,COc1ccc(-c2cc(NC=O)c3ncc(-c4ccccc4)n3c2)cc1OC,81.8% (active)
7,CC(=O)C[C@@H]1OC[C@H](C)N1S(=O)(=O)c1ccc(C)cc1,-6.7% (inactive)
8,COc1ccc([C@H]2CC(=O)C=C(c3ccc(OC(F)(F)F)cc3)C2)cc1OC,-1.8% (inactive)
9,COc1ccccc1NS(=O)(=O)c1ccc(C)c(C(=O)NCC(c2ccco2)N(C)C)c1 (stereo unspecified),3.6% (inactive)
10,CC(C)CC(=O)Nc1cc(C(F)(F)F)ccc1N1CCOCC1,-2.5% (inactive)
11,COc1cccc(CN(C)CC2CCCN(CCc3ccc(Cl)cc3)C2)c1OC (stereo unspecified),75.1% (active)
12,CC(=O)Nc1ccc(NC(=O)CSc2nnnn2C2CCCCC2)cc1,-2.8% (inactive)
13,Cc1cccc(C)c1NC(=O)N1CC(C)OC(C)C1 (stereo unspecified),-0.4% (inactive)
14,COc1cc(NC(=O)C2CC(c3ccccc3O)=NO2)c(OC)cc1Cl (stereo unspecified),-9.5% (inactive)
15,O=C(Cc1ccc(NC(=O)C2CCCN(C(=O)CCc3ccccc3)C2)cc1)Nc1ccc(C(=O)N2CCOCC2)cc1 (stereo unspecified),-2% (inactive)
16,CCOC(=O)C1=C(C)NC2=C(C(=O)CC(C)(C)C2)C1c1ccsc1 (stereo unspecified),0.2% (inactive)
17,Cc1nc(-c2ccc(Cl)cc2)sc1C1(C)CC(c2ccc(Br)cc2)=NO1 (stereo unspecified),56.1% (active)
18,CCOc1ccc(NC(=O)CN(C)C(=O)CCSc2ccc(F)cc2)cc1OCC,14.3% (inactive)
19,CC1Cc2nc(SCC(=O)Nc3ccccc3F)n(C)c(=O)c2S1 (stereo unspecified),3.3% (inactive)

row,SMILES,inhibition
1,COc1cccc(CN(C)CC(=O)Nc2ccccc2C(=O)Nc2ccccc2)c1,8.4% (inactive)
2,Cc1cccc(-n2c(Cc3cc(=O)[nH]c(=O)[nH]3)nnc2SCC(=O)Nc2cccc(C(F)(F)F)c2)c1,-9.1% (inactive)
3,COc1cccc(NC(=O)CSc2nccn(-c3ccc4c(c3)OCCO4)c2=O)c1,-0.2% (inactive)
4,Cc1cc(C)cc(NC(=O)NC2CCN(CC(=O)Nc3cccc(Cl)c3C)CC2)c1,9.3% (inactive)
5,COc1ccc(CC(N)c2csc(NC(=O)Cc3ccccc3)n2)cc1 (stereo unspecified),-2.9% (inactive)
6,COc1ccc2c(c1)C(=C(C#N)C#N)C(=O)N2CCc1ccccc1,97.9% (active)
7,CC(C)(O)C#Cc1ccc(CN2CCC(CO)(CCc3ccccc3)CC2)cc1,-3% (inactive)
8,Cc1ccc(NC(=S)N(CCCN2CCCC2)Cc2cccn2Cc2ccc(Cl)cc2)cc1,75.2% (active)
9,N=c1c2c(-c3ccccc3)c(-c3ccccc3)oc2ncn1Cc1ccco1,59.7% (active)
10,COc1ccc(CN(C)C(=O)c2cc(-c3ccc(C)cc3C)nc3ccccc23)c(OC)c1OC,19.4% (inactive)
11,Cc1cc2oc(=O)cc(CN(C)Cc3ccccc3)c2cc1Cl,-1.1% (inactive)
12,COc1ccc(-c2oc3ncn(Cc4ccco4)c(=N)c3c2-c2ccc(OC)cc2)cc1,24.9% (inactive)
13,COc1ccc(Cl)cc1C(=O)OCC(=O)NCc1cccs1,20.4% (inactive)
14,COc1cc(OC)cc(-c2c(-c3ccc(F)cc3)c3cc(-c4ccc5cc[nH]c5c4)ccc3n2C)c1,-0.5% (inactive)
15,COc1ccc2c(c1)c(=Cc1ccc(N(C)C)cc1)c1cc(-c3ccccc3)[n+](C)n12,95.4% (active)
16,COc1ccc(-c2oc3ncnc(NCCCO)c3c2-c2ccc(OC)cc2)cc1,70.3% (active)
17,COC(=O)c1ccccc1NC(=O)CSc1nc2c(c(=O)[nH]1)CCC2,8.6% (inactive)
18,COc1ccc(-c2cn[nH]c2-c2ccc(OC)cc2)cc1,65.6% (active)
